Measurements: PubChem BioAssay AID1159580 (chemical genetic matrix, 2015)
The campaign covered roughly 5,500 compounds. About 2,000 (36%) were called active. Roughly 18% stayed inconclusive and do not appear here. Rule as the data show it: active = normalized growth mostly below about 0.91 (no sharp cut-off); inconclusive = no clear call, values can overlap the other calls; inactive = mostly above about 0.92. This is one part of the list.

Assay: chemical genetic growth profiling, strain panel (AID 1159580);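 also: tested at 20 µM; growth read once vehicle control cultures reached saturation at 30 °C; 1 = growth at the plate median or of vehicle wells; lower values mean less growth of the strain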
Settings: growth OD
[1] = S. cerevisiae deletion strains, locus YAL013W, strain DEP1, stronger effect = lower value
[2] = S. cerevisiae deletion strains, locus YBR229C, strain ROT2, stronger effect = lower value
[3] = S. cerevisiae deletion strains, locus YDL101C, strain DUN1, stronger effect = lower value
[4] = S. cerevisiae deletion strains, locus YDR150W, strain NUM1, stronger effect = lower value
[5] = S. cerevisiae deletion strains, locus YEL061C, strain CIN8, stronger effect = lower value
[6] = S. cerevisiae deletion strains, locus YGR078C, strain PAC10, stronger effect = lower value
[7] = S. cerevisiae deletion strains, locus YHR030C, strain SLT2, stronger effect = lower value
[8] = S. cerevisiae deletion strains, locus YHR087W, strain rtc3, stronger effect = lower value
[9] = S. cerevisiae deletion strains, locus YJL187C, strain SWE1, stronger effect = lower value
[10] = S. cerevisiae deletion strains, locus YJR043C, strain POL32, stronger effect = lower value
[11] = S. cerevisiae deletion strains, locus YJR075W, strain HOC1, stronger effect = lower value
[12] = S. cerevisiae deletion strains, locus YLR039C, strain RIC1, stronger effect = lower value
[13] = S. cerevisiae deletion strains, locus YLR058C, strain SHM2 (second series), stronger effect = lower value
[14] = S. cerevisiae deletion strains, locus YLR085C, strain ARP6, stronger effect = lower value
[15] = S. cerevisiae deletion strains, locus YLR262C, strain YPT6, stronger effect = lower value
[16] = S. cerevisiae deletion strains, locus YML094W, strain GIM5, stronger effect = lower value
[17] = S. cerevisiae deletion strains, locus YMR219W, strain ESC1, stronger effect = lower value
[18] = S. cerevisiae deletion strains, locus YMR263W, strain SAP30, stronger effect = lower value
[19] = S. cerevisiae deletion strains, locus YMR307W, strain GAS1, stronger effect = lower value
[20] = S. cerevisiae deletion strains, locus YNL153C, strain GIM3, stronger effect = lower value
[21] = S. cerevisiae deletion strains, locus YNL298W, strain CLA4 (second series), stronger effect = lower value
[22] = S. cerevisiae deletion strains, locus YNL322C, strain KRE1, stronger effect = lower value
[23] = S. cerevisiae deletion strains, locus YNR030W, strain Alg12, stronger effect = lower value
[24] = S. cerevisiae deletion strains, locus YPL055C, strain LGE1, stronger effect = lower value
[25] = S. cerevisiae deletion strains, locus YPL241C, strain CIN2, stronger effect = lower value
[26] = S. cerevisiae deletion strains, locus YPR135W, strain CTF4, stronger effect = lower value

Measured: normalized growth

CCCc1cc(C(=O)Nc2ccc(N(CC)CC)cc2)nn1-c1ccccc1
active: S. cerevisiae deletion strains, locus YDL134C, strain PPH21, stronger effect = lower value 0.873 | [5] 0.895 | [7] 0.276 | [19] 0.275 | S. cerevisiae deletion strains, locus YOL006C, strain TOP1, stronger effect = lower value 0.626
inactive: [1] 0.98 | [2] 0.983 | [3] 0.981 | [4] 0.966 | [6] 0.975 | [8] 0.981 | [9] 0.991 | [10] 0.973 | [11] 0.967 | S. cerevisiae deletion strains, locus YKL190W, strain CNB1, stronger effect = lower value 0.96 | [12] 1 | [13] 0.982 | [14] 0.813 | [15] 0.915 | [16] 0.911 | [17] 0.999 | [18] 0.991 | [20] 0.987 | [21] 0.884 | [22] 0.991 | [23] 0.89 | [24] 0.973 | [25] 0.92 | [26] 0.718 | S. cerevisiae strains, strain wild type, stronger effect = lower value 0.922

C(=NC(N=Cc1ccccc1)c1ccccc1)c1ccccc1 (centres undefined)
inactive: S. cerevisiae deletion strains, locus YAR019C, strain CDC15, stronger effect = lower value 0.983 | S. cerevisiae deletion strains, locus YBL105C, strain PKC1, stronger effect = lower value 0.991 | S. cerevisiae deletion strains, locus YBR135W, strain CKS1, stronger effect = lower value 0.986 | S. cerevisiae deletion strains, locus YBR136W, strain MEC1, stronger effect = lower value 0.977 | S. cerevisiae deletion strains, locus YBR160W, strain CDC28, stronger effect = lower value 0.989 | S. cerevisiae deletion strains, locus YDL017W, strain CDC7, stronger effect = lower value 0.99 | S. cerevisiae deletion strains, locus YDL028C, strain MPS1, stronger effect = lower value 0.984 | [3] 0.994 | S. cerevisiae deletion strains, locus YDL108W, strain KIN28, stronger effect = lower value 0.976 | S. cerevisiae deletion strains, locus YDL132W, strain cdc53, stronger effect = lower value 0.992 | S. cerevisiae deletion strains, locus YDL214C, strain PRR2, stronger effect = lower value 0.956 | S. cerevisiae deletion strains, locus YDR052C, strain DBF4, stronger effect = lower value 0.989 | S. cerevisiae deletion strains, locus YDR054C, strain cdc34, stronger effect = lower value 0.991 | S. cerevisiae deletion strains, locus YDR226W, strain ADK1, stronger effect = lower value 0.992 | S. cerevisiae deletion strains, locus YDR477W, strain SNF1, stronger effect = lower value 0.963 | S. cerevisiae deletion strains, locus YER123W, strain YCK3, stronger effect = lower value 0.937 | S. cerevisiae deletion strains, locus YER133W, strain GLC7, stronger effect = lower value 0.971 | S. cerevisiae deletion strains, locus YFL009W, strain cdc4, stronger effect = lower value 0.992 | S. cerevisiae deletion strains, locus YFL029C, strain CAK1, stronger effect = lower value 0.981 | S. cerevisiae deletion strains, locus YFR003C, strain YPI1, stronger effect = lower value 0.989 | S. cerevisiae deletion strains, locus YFR019W, strain FAB1, stronger effect = lower value 0.962 | S. cerevisiae deletion strains, locus YFR028C, strain CDC14, stronger effect = lower value 0.995 | S. cerevisiae deletion strains, locus YGR040W, strain KSS1, stronger effect = lower value 0.958 | S. cerevisiae deletion strains, locus YGR052W, strain FMP48, stronger effect = lower value 1.03 | S. cerevisiae deletion strains, locus YGR092W, strain DBF2, stronger effect = lower value 0.974 | [7] 0.919 | S. cerevisiae deletion strains, locus YHR079C, strain IRE1, stronger effect = lower value 0.934 | S. cerevisiae deletion strains, locus YHR082C, strain KSP1, stronger effect = lower value 0.986 | S. cerevisiae deletion strains, locus YHR205W, strain SCH9, stronger effect = lower value 0.894 | S. cerevisiae deletion strains, locus YIL147C, strain SLN1, stronger effect = lower value 0.984 | S. cerevisiae deletion strains, locus YJL095W, strain BCK1, stronger effect = lower value 0.918 | S. cerevisiae deletion strains, locus YJL128C, strain PBS2, stronger effect = lower value 0.961 | S. cerevisiae deletion strains, locus YJL157C, strain FAR1, stronger effect = lower value 0.977 | S. cerevisiae deletion strains, locus YJR016C, strain ILV3, stronger effect = lower value 0.997 | S. cerevisiae deletion strains, locus YJR066W, strain TOR1 (second series), stronger effect = lower value 0.937 | S. cerevisiae deletion strains, locus YJR066W, strain TOR1, stronger effect = lower value 0.973 | S. cerevisiae deletion strains, locus YKL048C, strain ELM1, stronger effect = lower value 0.957 | S. cerevisiae deletion strains, locus YKL067W, strain YNK1, stronger effect = lower value 0.956 | S. cerevisiae deletion strains, locus YKL101W, strain HSL1, stronger effect = lower value 0.941 | S. cerevisiae deletion strains, locus YKL193C, strain SDS22, stronger effect = lower value 0.995 | S. cerevisiae deletion strains, locus YKL203C, strain TOR2, stronger effect = lower value 1.02 | S. cerevisiae deletion strains, locus YLR133W, strain CKI1, stronger effect = lower value 0.958 | S. cerevisiae deletion strains, locus YLR403W, strain SFP1, stronger effect = lower value 0.945 | S. cerevisiae deletion strains, locus YML070W, strain DAK1, stronger effect = lower value 0.947 | S. cerevisiae deletion strains, locus YMR001C, strain CDC5, stronger effect = lower value 0.995 | S. cerevisiae deletion strains, locus YMR205C, strain PFK2 (second series), stronger effect = lower value 0.953 | S. cerevisiae deletion strains, locus YMR277W, strain FCP1, stronger effect = lower value 0.998 | S. cerevisiae deletion strains, locus YNL006W, strain LST8, stronger effect = lower value 0.994 | S. cerevisiae deletion strains, locus YNL020C, strain ARK1, stronger effect = lower value 0.966 | S. cerevisiae deletion strains, locus YNL161W, strain CBK1, stronger effect = lower value 0.992 | S. cerevisiae deletion strains, locus YNL183C, strain NPR1, stronger effect = lower value 0.946 | S. cerevisiae deletion strains, locus YNL207W, strain RIO2, stronger effect = lower value 0.983 | S. cerevisiae deletion strains, locus YNL222W, strain SSU72, stronger effect = lower value 0.99 | S. cerevisiae deletion strains, locus YNL307C, strain MCK1 (second series), stronger effect = lower value 0.964 | S. cerevisiae deletion strains, locus YOL078W, strain AVO1, stronger effect = lower value 0.992 | S. cerevisiae deletion strains, locus YOL136C, strain PFK27, stronger effect = lower value 0.968 | S. cerevisiae deletion strains, locus YOR061W, strain CKA2, stronger effect = lower value 0.942 | S. cerevisiae deletion strains, locus YOR119C, strain RIO1, stronger effect = lower value 0.972 | S. cerevisiae deletion strains, locus YOR231W, strain MKK1, stronger effect = lower value 0.911 | S. cerevisiae deletion strains, locus YOR329C, strain SCD5, stronger effect = lower value 0.989 | S. cerevisiae deletion strains, locus YPL031C, strain PHO85, stronger effect = lower value 0.962 | S. cerevisiae deletion strains, locus YPL153C, strain RAD53, stronger effect = lower value 0.955 | S. cerevisiae deletion strains, locus YPL204W, strain HRR25, stronger effect = lower value 0.976 | S. cerevisiae deletion strains, locus YPL209C, strain IPL1, stronger effect = lower value 0.99 | S. cerevisiae deletion strains, locus YPL256C, strain CLN2, stronger effect = lower value 0.913 | S. cerevisiae deletion strains, locus YPR025C, strain CCL1, stronger effect = lower value 0.991 | S. cerevisiae deletion strains, locus YPR106W, strain ISR1, stronger effect = lower value 0.99 | S. cerevisiae deletion strains, locus YPR111W, strain DBF20, stronger effect = lower value 0.985 | S. cerevisiae deletion strains, strain NNK1, stronger effect = lower value 0.981 | S. cerevisiae deletion strains, strain TSCII, stronger effect = lower value 0.991
active: S. cerevisiae deletion strains, locus YLR113W, strain HOG1, stronger effect = lower value 0.856

O=C(NC(c1ccccc1)C(N=Cc1ccccc1)c1ccccc1)c1ccccc1 (centres undefined)
inactive: [1] 1 | [2] 1.02 | S. cerevisiae deletion strains, locus YCL061C, strain MRC1, stronger effect = lower value 1.02 | [3] 1 | [4] 0.959 | [5] 1.03 | [6] 1.01 | S. cerevisiae deletion strains, locus YGR229C, strain SMI1, stronger effect = lower value 1.02 | [7] 1.05 | [8] 1 | [9] 1.02 | [10] 1.02 | [11] 1.01 | [12] 1.04 | [13] 1.03 | [14] 1.03 | [15] 1.1 | [16] 1.01 | [17] 1.01 | [18] 0.978 | [19] 0.999 | [20] 0.998 | [21] 1.05 | [22] 1 | [23] 1.02 | [24] 0.917 | [25] 1.01 | [26] 1.01
